“And” between values parts separate entries of the source, which are not always exact repeats. Identical values can stand only once. Among all 300,000 compounds or so, about 37,000 (12%) were called active. The full list was thinned out, with actives kept by preference. A number with no mark means an inactive call. Cut-off read from the data, not from the text of the source: active = max response mostly above about 13% (no sharp cut-off); inactive = mostly below about 14%.
Assay: Cycloheximide Counterscreen for Small Molecule Inhibitors of Shiga Toxin; note: read at 38.3 µM for the half of the compounds with a filed dose; 0% is about no effect
Settings: cell reporter, cycloheximide protein synthesis inhibition counterscreen; hits give high values

Compound | max response
CC(C)C(NS(=O)(=O)c1ccc(-c2ccc(Br)cc2)cc1)C(=O)O (stereo not given) | 7.4%
O=[N+]([O-])c1cccc(S(=O)(=O)NCc2ccccn2)c1 | -2.36%
CC1=CC(=C(C#N)c2nc3ccccc3s2)C=C(C)N1c1ccc(F)cc1F | 11.6% (active)
CCn1cc(C(=O)OCC(=O)Nc2cccc(C)c2)c(=O)c2ccc(C)nc21 | -2.42%
Cc1cccc(NC(=S)NC23CN4CN(CN(C4)C2)C3)c1 | 0.709%
O=C(CN1CCCCCC1)Nc1ccc(Br)cc1[N+](=O)[O-] | -2.43%
COCC(=O)Nc1c(C(=O)N2CCCC2)oc2ccccc12 | 9.66%
CCCCn1c(=O)c(C(C)=O)c(O)c2ccccc21 | 1.86%
O=C(N/N=C/c1cccc([N+](=O)[O-])c1)C1CC(=O)N(c2ccc(Br)cc2)C1 (stereo not given) | 0.637%
CC(C)/C=N/NC(=O)c1cc(Br)ccc1O | 9.21%
C/C(N)=C(/C#N)C(=O)COC(=O)c1cc(-c2ccc(C)cc2)nc2ccccc12 | 32.1% (active)
NS(=O)(=O)c1ccc(CNC(=O)c2cnccn2)cc1 | -2.6%
CCc1ccc(-c2nn(-c3ccccc3)cc2CSC(=N)N)cc1 | -12.4%
COc1ccc(C(=O)NCc2cn3ccccc3n2)cc1 | -1.44%
COc1ccc(CNC(=O)c2cc(=O)c3c(C)cc(C)cc3o2)cc1 | 10.1%
O=C(CCN1C(=O)[C@@H]2Cc3ccccc3CN2C1=O)NCc1ccccc1 | -3.78%
COc1ccc(CNS(=O)(=O)c2ccc(NC(=O)N3CCCCC3)cc2)cc1 | 2.3%
Cn1nnc(NC(=S)NC(=O)c2ccccc2)n1 | 10.8%
COc1ccc(OC)c(NC(=O)c2ccc3c(c2)CCN3S(C)(=O)=O)c1 | -0.802%
CCn1c(=O)c2ccccc2n(CC(=O)N2CCCc3ccccc32)c1=O | -2.55%
CC(C)Oc1ccc(CC(=O)NNC(=S)Nc2ccc(Br)cc2)cc1 | -3.17%
CNc1[nH]ncc1[N+](=O)[O-] | 40.2% (active)
CCc1ccc(OCC(O)CN2CCN(CCO)CC2)cc1 (stereo not given) | -1.22%
CCN(CC)C(=O)CC(c1ccc2c(c1)OCO2)c1c(OC)cc(OC)c2c(-c3ccccc3)cc(=O)oc12 (stereo not given) | 7.27% and 12.1%

Compound | max response
CCc1ccccc1NC(=O)CSc1nnc([C@@H](NC(=O)OC(C)(C)C)C(C)CC)o1 (stereo not given in full) | -3.76%
CCCCSc1nnc2c(n1)OC=Nc1ccccc1-2 | 12.2%
Cc1cc2c(cc1C)N(Cc1ccccc1)C1=NCCCN12 | -2.27%
COc1ccccc1CCNS(=O)(=O)c1cc2c3c(c1)C(C)C(=O)N3CCC2 (stereo not given) | 4.12%
COc1ccc(OC)c(/C=C/C(=O)OCC(=O)Nc2ccc3c(c2)OCCO3)c1 | 4.24%
Cc1[nH]c(C)c(S(=O)(=O)N2CCN(c3cccc(C(F)(F)F)c3)CC2)c1C(=O)N1CCCC1 | -5.38%
C/C(=N/NC(=O)C1COc2ccccc2O1)c1ccco1 (stereo not given) | 4.02%
O=C(COC(=O)/C(=C/c1cccs1)c1cccs1)NCc1ccccc1Cl | -3.92%
CC(NC(=O)Nc1cccc([N+](=O)[O-])c1)c1ccc2c(c1)OCO2 (stereo not given) | -0.734%
O=C(NCc1ccc2c(c1)OCO2)c1ccc(Cl)s1 | 17.6% (active)
COc1ccccc1CSc1ncc(-c2ccc([N+](=O)[O-])cc2)[nH]1 | 29.2% (active)
O=C(CSc1nnc(Nc2ccccc2)s1)Nc1cccnc1Cl | 2.36%
CC(C)(C)c1ccc(/C=C/C(=O)Nc2ncccn2)cc1 | 65.3% (active)
Cc1cccc(C(=O)Nc2ccc(CC(=O)O)cc2)c1 | -5.6%
CCS(=O)(=O)N1Cc2ccccc2CC1C(=O)Nc1ccc(OC)cc1OC (stereo not given) | 3.12%
O=C(CNC(=O)c1cccnc1)N/N=C/c1cc(Br)c(O)c(Br)c1 | -1.81%
Cc1cc2c(s1)c1cnn(Cc3c(F)cccc3Cl)c(=O)c1n2C | 4.69%
COc1ccc(-c2cn3ccc(C)cc3n2)cc1 | -1.85%
CCn1c(SCC(=O)NC2CC2)nnc1-c1ccncc1 | 5.06%
CC(=O)N(C)c1ccc(NC(=O)C(F)(F)F)cc1 | -1.33%
O=C(NCc1cccs1)c1ccc(CS(=O)Cc2ccccc2Cl)o1 (stereo not given) | -1.19%
Cn1c(CCNS(=O)(=O)c2ccc(F)cc2)nnc1SCc1cccnc1 | -3.41%
CC(=O)Nc1ccc(SCC(=O)Nc2ccccc2Oc2ccccc2)cc1 | 0.468%
COC(=O)[C@@H](Cc1ccccc1)NC(=O)NCCc1ccccc1 | 6.92%

Compound | max response
O=C(/C=C/Nc1ccccc1)c1cnc(-c2ccccc2)s1 | 1.67%
COc1ccc(-c2cn3ccsc3n2)cc1 | 42.7% (active)
CC(=O)c1cccc(OCc2cc(C(=O)NC(C)Cc3cccnc3)no2)c1 (stereo not given) | 23% (active)
Cc1ccc(NC(=O)c2cccnc2C(=O)Nc2ccc(C)cc2)cc1 | -2.58%
CCOC(=O)c1c(NC(=O)CNC2CCCc3ccccc32)sc(C(N)=O)c1C (stereo not given) | 9.96%
O=C(O)CC(c1ccccc1F)N1Cc2ccccc2C1=O (stereo not given) | -3.84%
O=C(NNC(=O)C1C2CCC(C2)C1C(=O)O)c1ccc(Cl)cc1 (stereo not given) | 17.2% (active)
Cc1cc2c(cc1S(=O)(=O)CCC(=O)NCc1ccccc1)OCC(=O)N2 | -1.02%
CC1C(=O)N(Cc2ccccc2)c2ccccc2N1C(=O)c1ccccc1 (stereo not given) | 5.44%
COc1ccc(OC)c(C(=O)NC(CC(N)=O)c2ccc(N3CCC(N4CCCCC4)CC3)c([N+](=O)[O-])c2)c1 (stereo not given) | 4.9%
[O-][N+]12CCCCC1CCCC2CO (stereo not given) | -2.81%
O=C(CSc1ccc(-c2ccc(Br)cc2)nn1)NCC1CCCO1 (stereo not given) | -3.31%
CC(=C1C(=O)c2ccccc2C1=O)N1CCN(c2ccccn2)CC1 | 4.62%
CS(=O)(=O)N(CC(=O)Nc1ccc(F)cc1)C1CCCCC1 | -2.39%
O=C(Cc1c(O)c2ccccc2[nH]c1=O)NCc1ccccc1 | -2.53%
CC(C)NC(=O)c1ccc(Cl)cc1Cl | 8.78%
Cc1cccc(NC(=O)CCn2c(=O)oc3ccccc32)c1 | -4.29%
Cc1ccc2c(c1)N(CC(=O)NCCCN1CCCCC1)C(=O)c1cccnc1O2 | 1.05%
COc1ccc(CCNc2cc(C)nc3c(-c4ccc(Cl)cc4)c(C)nn23)cc1OC | -1.95%
O=C(CCSc1ccccc1)N1CCN(c2ccccc2F)CC1 | 48.8% (active)
CC(NC(=O)COc1ccc(-c2ccccc2)cc1)C1CCCO1 (stereo not given) | 1.81%
C(=N\Nc1ccc2ccccc2n1)/c1ccc2c(c1)OCO2 | -3.9%
O=C(OCCN=C1NS(=O)(=O)c2ccccc21)c1cccc([N+](=O)[O-])c1 | 0.837%
Cc1c(CC(=O)N2CCN(C(=O)C3COc4ccccc4O3)CC2)c(=O)oc2c(O)c(O)ccc12 (stereo not given) | -3.9%

Compound | max response
Cc1c(C(=O)Nc2cccc(-c3nnc4n3CCCCC4)c2)oc2ccccc12 | 13%
O=S(=O)(Nc1cccc2cccnc12)c1cccc2cccnc12 | -4.18%
CC(NCc1ccccc1OC1CCCC1)c1ccccc1 (stereo not given) | -1.87%
Cc1ccc(NC(=O)c2ccn(C(=O)Nc3ccccc3)n2)c(C)c1 | 43.3% (active)
S=C(NCc1ccco1)Nc1ccc2c(c1)OCCO2 | 69.9% (active)
COc1ccc(-n2c(C)cc(C(=O)CN3C(=O)NC4(CCc5ccccc54)C3=O)c2C)cc1 (stereo not given) | 3.03%
O=C(c1ccc(Cl)cc1)N1N=C(c2ccccn2)CC1(O)C(F)(F)F (stereo not given) | -0.573%
COc1cccc(NC(=O)COc2cc(C)cc3oc(=O)cc(C)c23)c1 | -6.8%
O=C(N/N=C\c1ccc(Br)cc1)c1ccc(Cn2cccn2)o1 | 19.8% (active)
CC(=O)Nc1ccc(/C=N/Nc2ccc(C(=O)c3c(C)cc4ccccn34)cc2[N+](=O)[O-])cc1 | 3.53%
CCOC(=O)c1cc2sccc2n1Cc1ccc(C#N)cc1 | -2.12%
O=C(c1ccc(CSc2ccccc2)cc1)N1CCCCCC1 | 66.2% (active)
O=C1Nc2ccccc2C12Nc1ccccc1S2 (stereo not given) | 33.2% (active)
O=C(c1cn(-c2ccccc2)nc1-c1cc2ccccc2oc1=O)N1CCOCC1 | 6.82%
COc1ccc(-n2c(SC)nc(O)cc2=O)cc1 | -4.06%
Cc1cc(/C=C2/C(=N)N3C(=NC2=O)SN=C3S(C)(=O)=O)c(C)n1-c1ccccc1 | 28.8% (active)
Cc1ccc(C(=O)Nc2cccc3ncccc23)cc1[N+](=O)[O-] | 9.95%
COc1ccc(C2CC(c3cccs3)=NN2c2nc(C)c(C(C)=O)s2)cc1OC (stereo not given) | 14%
CCOC(=O)N1CCN(c2c(NCCN3CCN(c4ccccc4F)CC3)c(=O)c2=O)CC1 | -2.33%
Cc1ccc(S(=O)(=O)N2CCN(C(=O)N3CCOCC3)CC2)c(C)c1 | -0.587%
COC(=O)c1ccc(Nc2ncnc3sccc23)cc1 | 39.2% (active)
CCc1ccc(N2CC(C(=O)N3CCCCCC3)CC2=O)cc1 (stereo not given) | 15.1%
CC1CCc2sc(C(=O)N/N=C/C3CCCCC3)cc2C1 (stereo not given) | 8.2%

From PubChem BioAssay AID2314 (National Center for Advancing Translational Sciences (NCATS), 2010)
